# Results published in publication PMC7826789 (International Journal of Molecular Sciences, 2021).
# How the values were obtained:
# YSK1 = tested on: T1, YSK1; settings: Compound Concentration (nM):1000
# T1 construct: gene STK25
# YSK4 = tested on: T2, YSK4; settings: Compound Concentration (nM):1000
# T2 construct: gene MAP3K19
# ZAK = settings: Compound Concentration (nM):1000
# ZAP70 = settings: Compound Concentration (nM):1000
# p38-alpha = tested on: T3, p38-alpha; settings: Compound Concentration (nM):1000
# T3 construct: gene MAPK14
# p38-beta = tested on: T4, p38-beta; settings: Compound Concentration (nM):1000
# T4 construct: gene MAPK11
# p38-delta = tested on: T5, p38-delta; settings: Compound Concentration (nM):1000
# T5 construct: gene MAPK13
# p38-gamma = tested on: T6, p38-gamma; settings: Compound Concentration (nM):1000
# T6 construct: gene MAPK12
# 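Throughout, for Percent Control: KINOMEscan scanMAX binding as percent activity remaining versus control; lower means stronger binding.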
smiles,measurement,setting,value
CS(=O)(=O)c1ccc(-c2cnc(N)c(C(=O)Nc3ccccc3)n2)cc1 [VE-821],Kinases covered,ATR,ATR
Cc1cccc(-c2nc(Nc3ccncc3)c3ccccc3n2)n1 [GW855857],Kinases covered,ACVR1B,ACVR1B
Cl.O=S1CCN(Cc2ccc(-c3ccc4ncnc(Nc5ccc(OCc6ccccc6)c(F)c5)c4c3)o2)CC1 [GW576924A],Percent Control,YSK1,81%
same,Percent Control,YSK4,100%
same,Percent Control,ZAK,100%
same,Percent Control,ZAP70,100%
same,Percent Control,p38-alpha,100%
same,Percent Control,p38-beta,100%
same,Percent Control,p38-delta,100%
same,Percent Control,p38-gamma,99%
CNS(=O)(=O)c1ccc(N(C)C)c(Nc2ncnc3cc(OC)c(OC)cc23)c1 [GSK114],Kinases covered,ACK1,ACK1
Cc1cccc(-c2cc(Nc3ccncc3)c3ccccc3n2)n1 [GSK223675],Kinases covered,ACVR1B,ACVR1B
CCS(=O)(=O)c1ccc(OC)c(Nc2ncc(-c3cccc(F)c3)o2)c1 [GW621970X],Percent Control,YSK1,79%
same,Percent Control,YSK4,90%
same,Percent Control,ZAK,82%
same,Percent Control,ZAP70,86%
same,Percent Control,p38-alpha,100%
same,Percent Control,p38-beta,100%
same,Percent Control,p38-delta,100%
same,Percent Control,p38-gamma,100%
Nc1ncnc2occ(-c3ccc(NC(=O)Nc4cc(C(F)(F)F)ccc4F)cc3)c12 [GW770249X],Percent Control,YSK1,70%
same,Percent Control,YSK4,0.1%
same,Percent Control,ZAK,46%
same,Percent Control,ZAP70,86%
same,Percent Control,p38-alpha,85%
same,Percent Control,p38-beta,57%
same,Percent Control,p38-delta,4.8%
same,Percent Control,p38-gamma,18%
CN(C)CCNC(=O)Nc1ccc(N(C)c2ccnc(Nc3ccc(CS(C)(=O)=O)cc3)n2)cc1.Cl [GW830900A],Percent Control,YSK1,100%
same,Percent Control,YSK4,12%
same,Percent Control,ZAK,100%
same,Percent Control,ZAP70,90%
same,Percent Control,p38-alpha,99%
same,Percent Control,p38-beta,100%
same,Percent Control,p38-delta,99%
same,Percent Control,p38-gamma,100%
COc1cc(-c2cncc(-c3cnn(C4CCNCC4)c3)c2)cc(OC)c1OC [K05908],Kinases covered,ACVR1B,ACVR1B
same,Kinases covered,ACVR1,ACVR1
same,Kinases covered,ACVRL1,ACVRL1
CN1C(=O)c2ccccc2N(C)c2nc(Nc3cnn(C4CCNCC4)c3)ncc21 [XMD-17-51],Kinases covered,ABL1,ABL1
same,Kinases covered,AURKA,AURKA
CCn1cc(-c2ccnc3[nH]c(-c4cccc(CN(C)C)c4)cc23)c(-c2ccc(NC(=O)N(C)C)cc2)n1 [GSK1070916],Kinases covered,AURKB,AURKB
Cc1cc(O)cc(C)c1/C=C/c1cncc(C(N)=O)c1 [GW435821X],Percent Control,YSK1,95%
same,Percent Control,YSK4,84%
same,Percent Control,ZAK,87%
same,Percent Control,ZAP70,96%
same,Percent Control,p38-alpha,100%
same,Percent Control,p38-beta,100%
same,Percent Control,p38-delta,100%
same,Percent Control,p38-gamma,100%
CCc1ccc(Oc2nccc(-c3c(-c4ccc(F)cc4)ncn3C3CCNCC3)n2)cc1 [SB-242719],Percent Control,YSK1,100%
same,Percent Control,YSK4,94%
same,Percent Control,ZAK,84%
same,Percent Control,ZAP70,98%
same,Percent Control,p38-alpha,0.1%
same,Percent Control,p38-beta,3%
same,Percent Control,p38-delta,100%
same,Percent Control,p38-gamma,100%
CNC(=O)c1c(F)cccc1Nc1nc(Nc2cc3c(cc2OC)CCN3C(=O)CN(C)C)nc2[nH]ccc12 [GSK1838705],Kinases covered,ALK,ALK
CNCc1ccc(-c2cc(-c3nc(-c4ccc(S(=O)(=O)C(C)C)cc4)cnc3N)on2)cc1 [VE-822],Kinases covered,ATM,ATM
same,Kinases covered,ATR,ATR
COC(=O)Nc1nc2ccc(Oc3ccc(NC(=O)Nc4cc(C(F)(F)F)ccc4F)cc3)cc2s1.Cl [GW693917A],Percent Control,YSK1,100%
same,Percent Control,YSK4,12%
same,Percent Control,ZAK,6.8%
same,Percent Control,ZAP70,82%
same,Percent Control,p38-alpha,18%
same,Percent Control,p38-beta,10%
same,Percent Control,p38-delta,96%
same,Percent Control,p38-gamma,46%
CCn1c(-c2nonc2N)nc2c(C#CC(C)(C)O)nc(OCCNC)cc21.Cl [GSK949675],Percent Control,YSK1,89%
same,Percent Control,YSK4,0%
same,Percent Control,ZAK,100%
same,Percent Control,ZAP70,100%
same,Percent Control,p38-alpha,100%
same,Percent Control,p38-beta,94%
same,Percent Control,p38-delta,100%
same,Percent Control,p38-gamma,84%
same,Kinases covered,AKT1,AKT1
same,Kinases covered,AKT2,AKT2
COc1cc2ncn(-c3cc(O[C@H](C)c4ccccc4Cl)c(C(N)=O)s3)c2cc1OC [GSK237701A],Percent Control,YSK1,78%
same,Percent Control,YSK4,5.6%
same,Percent Control,ZAK,100%
same,Percent Control,ZAP70,93%
same,Percent Control,p38-alpha,100%
same,Percent Control,p38-beta,100%
same,Percent Control,p38-delta,100%
same,Percent Control,p38-gamma,100%
O=C1Nc2ccc(C(=O)c3ccco3)cc2C1=Cc1cc(Cl)c(O)c(Cl)c1 [GW406108X],Percent Control,YSK1,85%
same,Percent Control,YSK4,20%
same,Percent Control,ZAK,100%
same,Percent Control,ZAP70,100%
same,Percent Control,p38-alpha,93%
same,Percent Control,p38-beta,100%
same,Percent Control,p38-delta,100%
same,Percent Control,p38-gamma,44%
Cn1ccc2ncnc(Oc3ccc(Nc4nc5ccccc5[nH]4)cc3)c21 [TPKI-72],Kinases covered,AURKB,AURKB
COc1cc(C=NNc2ncnc3c2cnn3-c2ccccc2)ccc1O [GW513184X],Percent Control,YSK1,97%
same,Percent Control,YSK4,3.1%
same,Percent Control,ZAK,48%
same,Percent Control,ZAP70,99%
same,Percent Control,p38-alpha,100%
same,Percent Control,p38-beta,88%
same,Percent Control,p38-delta,88%
same,Percent Control,p38-gamma,97%
CC1=C(C(=O)Nc2ccc3[nH]ncc3c2)C(c2ccc(Cl)c(Cl)c2)CC(=O)N1 (stereo not drawn) [GSK299115A],Percent Control,YSK1,67%
same,Percent Control,YSK4,64%
same,Percent Control,ZAK,100%
same,Percent Control,ZAP70,100%
same,Percent Control,p38-alpha,100%
same,Percent Control,p38-beta,100%
same,Percent Control,p38-delta,100%
same,Percent Control,p38-gamma,100%
COc1cc2ncnc(Nc3ccc4c(cnn4Cc4ccccc4)c3)c2cc1OC.Cl [GW282449A],Percent Control,YSK1,89%
same,Percent Control,YSK4,98%
same,Percent Control,ZAK,100%
same,Percent Control,ZAP70,100%
same,Percent Control,p38-alpha,100%
same,Percent Control,p38-beta,100%
same,Percent Control,p38-delta,100%
same,Percent Control,p38-gamma,100%
COc1ccccc1-c1cc(/C=C2\C(=O)Nc3ncc(Br)cc32)cc(Br)c1O [GW442130X],Percent Control,YSK1,99%
same,Percent Control,YSK4,98%
same,Percent Control,ZAK,100%
same,Percent Control,ZAP70,100%
same,Percent Control,p38-alpha,100%
same,Percent Control,p38-beta,92%
same,Percent Control,p38-delta,67%
same,Percent Control,p38-gamma,57%
same,Kinases covered,AURKA,AURKA
